Test in all cases: DAPPL (digital affinity profiling via proximity ligation, sequencing); 10 mM Tris-HCl pH 7.5, 50 mM NaCl, 1 mM DTT, 4% glycerol, room temperature, 30 min; GST-TFs on glutathione beads, 16-mer random dsDNA library, 0.1% formaldehyde crosslink after washing; high values mean tight binding
Common to all, as to conditions: protein: recombinant; tags: N-terminal GST; dsDNA, one strand shown

One test concerns the target T1, ERF (Homo sapiens, UniProt P50548 1-548).
T1 sequence: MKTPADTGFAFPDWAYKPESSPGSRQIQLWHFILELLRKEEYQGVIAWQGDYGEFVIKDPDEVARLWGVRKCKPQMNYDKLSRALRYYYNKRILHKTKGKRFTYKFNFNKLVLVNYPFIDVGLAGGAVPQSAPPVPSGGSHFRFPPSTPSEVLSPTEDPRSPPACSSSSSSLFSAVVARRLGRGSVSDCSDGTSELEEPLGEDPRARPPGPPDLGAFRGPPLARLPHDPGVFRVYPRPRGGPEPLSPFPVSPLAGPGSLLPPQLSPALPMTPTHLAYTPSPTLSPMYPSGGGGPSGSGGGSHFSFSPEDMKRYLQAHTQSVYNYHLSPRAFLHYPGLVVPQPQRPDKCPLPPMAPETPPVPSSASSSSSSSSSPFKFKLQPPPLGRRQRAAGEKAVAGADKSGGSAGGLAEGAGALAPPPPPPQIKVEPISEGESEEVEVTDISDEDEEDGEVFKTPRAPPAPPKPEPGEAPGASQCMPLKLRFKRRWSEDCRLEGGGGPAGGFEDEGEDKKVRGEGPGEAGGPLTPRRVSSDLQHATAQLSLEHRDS
The gist of the method:
(§1)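 Human transcription factors carrying a GST fusion were produced in yeast, bound to glutathione beads, tagged with DNA barcodes and pooled together with a tag-only sample. Each pool was held with 200 nmole of a random double-stranded 16-mer DNA library in Tris/NaCl/DTT/glycerol buffer for 30 min at room temperature, then washed, crosslinked in 0.1% formaldehyde, proximity-ligated with BsaI/T4 ligase (1 h, 37 °C), PCR-amplified and sequenced on an Illumina NextSeq500. Binding signal is the read frequency of each hexamer for a given factor divided by its frequency in the tag-only sample.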

A further test concerns the target T2, ETV3L (Homo sapiens, UniProt Q6ZN32 1-361).
T2 sequence: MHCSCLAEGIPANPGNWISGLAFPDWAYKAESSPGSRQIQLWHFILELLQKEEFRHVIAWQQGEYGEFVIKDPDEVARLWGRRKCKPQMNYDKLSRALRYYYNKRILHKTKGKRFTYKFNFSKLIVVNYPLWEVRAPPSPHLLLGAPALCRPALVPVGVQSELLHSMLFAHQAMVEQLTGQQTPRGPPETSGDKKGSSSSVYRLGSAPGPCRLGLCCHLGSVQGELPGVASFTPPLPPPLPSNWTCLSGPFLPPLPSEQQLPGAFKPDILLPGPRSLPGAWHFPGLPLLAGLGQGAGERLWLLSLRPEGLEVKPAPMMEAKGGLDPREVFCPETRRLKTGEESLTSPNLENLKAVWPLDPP
The gist of the method:
as §1

In a further test the target is T3, ETS2 (Homo sapiens, UniProt P15036 1-469).
T3 sequence: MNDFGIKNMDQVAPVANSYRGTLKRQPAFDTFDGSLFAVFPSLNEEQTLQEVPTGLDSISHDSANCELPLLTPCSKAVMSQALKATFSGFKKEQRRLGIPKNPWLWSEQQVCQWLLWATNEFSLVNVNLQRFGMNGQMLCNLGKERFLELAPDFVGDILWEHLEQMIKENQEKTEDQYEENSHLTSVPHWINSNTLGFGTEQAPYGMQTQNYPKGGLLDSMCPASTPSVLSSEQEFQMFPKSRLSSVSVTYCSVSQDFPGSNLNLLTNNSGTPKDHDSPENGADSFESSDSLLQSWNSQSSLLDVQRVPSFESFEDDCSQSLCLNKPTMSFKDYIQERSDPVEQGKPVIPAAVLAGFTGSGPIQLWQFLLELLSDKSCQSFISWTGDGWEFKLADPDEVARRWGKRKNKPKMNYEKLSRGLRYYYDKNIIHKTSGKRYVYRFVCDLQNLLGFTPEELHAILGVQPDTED
Summed up:
as §1

The target in the next test is T4, SPDEF (Homo sapiens, UniProt O95238 1-335).
T4 sequence: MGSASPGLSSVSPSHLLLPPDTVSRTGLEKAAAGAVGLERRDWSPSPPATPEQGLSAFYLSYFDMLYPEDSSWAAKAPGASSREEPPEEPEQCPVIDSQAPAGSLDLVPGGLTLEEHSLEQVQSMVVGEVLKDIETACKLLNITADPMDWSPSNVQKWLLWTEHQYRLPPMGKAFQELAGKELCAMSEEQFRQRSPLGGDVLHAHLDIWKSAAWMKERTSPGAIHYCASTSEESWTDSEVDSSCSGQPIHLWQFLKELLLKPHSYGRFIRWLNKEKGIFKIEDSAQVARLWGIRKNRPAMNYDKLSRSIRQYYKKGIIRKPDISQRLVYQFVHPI
The gist of the method:
as §1

In another test the target is T5, ETV7 (Homo sapiens, UniProt Q9Y603 1-341).
T5 sequence: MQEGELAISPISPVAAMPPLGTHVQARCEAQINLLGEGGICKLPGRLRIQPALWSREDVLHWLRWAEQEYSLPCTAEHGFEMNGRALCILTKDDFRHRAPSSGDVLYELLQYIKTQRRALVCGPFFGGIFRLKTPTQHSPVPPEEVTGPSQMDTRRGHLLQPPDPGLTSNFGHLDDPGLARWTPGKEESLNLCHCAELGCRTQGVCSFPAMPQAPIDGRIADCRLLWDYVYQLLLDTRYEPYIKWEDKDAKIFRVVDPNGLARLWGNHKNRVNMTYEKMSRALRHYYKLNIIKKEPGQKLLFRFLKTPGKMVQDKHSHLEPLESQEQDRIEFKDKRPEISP
Summed up: as §1

The next test has as its target T6, ELF5 (Homo sapiens, UniProt Q9UKW6-2 1-255).
T6 sequence: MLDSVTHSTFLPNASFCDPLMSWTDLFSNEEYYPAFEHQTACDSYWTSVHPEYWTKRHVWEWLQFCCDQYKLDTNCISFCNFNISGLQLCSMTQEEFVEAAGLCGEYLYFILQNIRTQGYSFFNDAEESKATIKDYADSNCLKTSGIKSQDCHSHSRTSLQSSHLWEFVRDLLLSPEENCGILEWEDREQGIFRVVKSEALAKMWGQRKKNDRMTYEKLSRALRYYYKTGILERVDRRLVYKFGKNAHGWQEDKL
The gist of the method:
as §1

The target in the next test is T7, ETV3 (Homo sapiens, UniProt P41162-2 1-143).
T7 sequence: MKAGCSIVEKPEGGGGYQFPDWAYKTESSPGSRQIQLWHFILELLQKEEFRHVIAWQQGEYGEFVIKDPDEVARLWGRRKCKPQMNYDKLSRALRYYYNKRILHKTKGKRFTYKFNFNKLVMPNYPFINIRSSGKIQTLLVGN
Summed up:
as §1

The target of a further test is ETV6 (Homo sapiens, UniProt P41212 1-452). Summed up: as §1
ETV6, sequence (P41212 whole entry): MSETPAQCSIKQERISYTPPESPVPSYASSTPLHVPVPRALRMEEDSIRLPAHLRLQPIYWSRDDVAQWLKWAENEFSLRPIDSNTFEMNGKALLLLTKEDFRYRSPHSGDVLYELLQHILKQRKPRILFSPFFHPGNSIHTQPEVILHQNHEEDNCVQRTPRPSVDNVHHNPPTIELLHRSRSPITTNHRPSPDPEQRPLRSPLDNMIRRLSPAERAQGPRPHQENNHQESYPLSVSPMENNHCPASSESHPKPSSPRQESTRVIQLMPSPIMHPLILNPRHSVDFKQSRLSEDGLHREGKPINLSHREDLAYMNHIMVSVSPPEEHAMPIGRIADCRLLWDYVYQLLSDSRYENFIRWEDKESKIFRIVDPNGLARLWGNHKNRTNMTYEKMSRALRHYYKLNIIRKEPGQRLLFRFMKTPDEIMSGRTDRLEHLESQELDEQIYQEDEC

For the sequence CCCGAC, the binding signal was 1.29 fold enrichment (6-mer frequency, TF over GST control) with ERF; 1.41 fold enrichment (6-mer frequency, TF over GST control) with ETV3L; 1.27 fold enrichment (6-mer frequency, TF over GST control) with ETS2; 1.44 fold enrichment (6-mer frequency, TF over GST control) in the test with SPDEF; 1.37 fold enrichment (6-mer frequency, TF over GST control) with ETV7; 1.38 fold enrichment (6-mer frequency, TF over GST control) with ELF5. The binding signal is 1.25 fold enrichment (6-mer frequency, TF over GST control) with ETV3 and 1.42 fold enrichment (6-mer frequency, TF over GST control) with ETV6.

Regarding TACCCT, the binding signal is 1.28 fold enrichment (6-mer frequency, TF over GST control) with ERF; 1.18 fold enrichment (6-mer frequency, TF over GST control) with ETV3L; 1.29 fold enrichment (6-mer frequency, TF over GST control) with ETS2; 1.29 fold enrichment (6-mer frequency, TF over GST control) in the test with SPDEF; 1.27 fold enrichment (6-mer frequency, TF over GST control) in the test with ETV7; 1.26 fold enrichment (6-mer frequency, TF over GST control) with ELF5. The binding signal with ETV3 is 1.25 fold enrichment (6-mer frequency, TF over GST control); with ETV6, 1.16 fold enrichment (6-mer frequency, TF over GST control).

For the sequence GCTCCT, the binding signal with ERF is 1.54 fold enrichment (6-mer frequency, TF over GST control); with ETV3L, 1.61 fold enrichment (6-mer frequency, TF over GST control); in the test with ETS2, 1.45 fold enrichment (6-mer frequency, TF over GST control); with SPDEF, 1.54 fold enrichment (6-mer frequency, TF over GST control); in the test with ETV7 it was 1.43 fold enrichment (6-mer frequency, TF over GST control); with ELF5 it was 1.44 fold enrichment (6-mer frequency, TF over GST control). In addition, the binding signal in the test with ETV3 is 1.37 fold enrichment (6-mer frequency, TF over GST control); in the test with ETV6 it was 1.5 fold enrichment (6-mer frequency, TF over GST control).

In the case of TTTCAT, the binding signal with ERF was 1.25 fold enrichment (6-mer frequency, TF over GST control); with ETV3L, 1.15 fold enrichment (6-mer frequency, TF over GST control); with ETS2, 1.17 fold enrichment (6-mer frequency, TF over GST control); with SPDEF, 1.2 fold enrichment (6-mer frequency, TF over GST control); with ETV7, 1.2 fold enrichment (6-mer frequency, TF over GST control); in the test with ELF5, 1.23 fold enrichment (6-mer frequency, TF over GST control). In addition, the binding signal was 1.22 fold enrichment (6-mer frequency, TF over GST control) with ETV3 and 1.13 fold enrichment (6-mer frequency, TF over GST control) with ETV6.

As to TATTAC, the binding signal was 1.22 fold enrichment (6-mer frequency, TF over GST control) with ERF; 1.2 fold enrichment (6-mer frequency, TF over GST control) in the test with ETV3L; 1.18 fold enrichment (6-mer frequency, TF over GST control) in the test with ETS2; 1.23 fold enrichment (6-mer frequency, TF over GST control) with SPDEF; 1.16 fold enrichment (6-mer frequency, TF over GST control) with ETV7; 1.16 fold enrichment (6-mer frequency, TF over GST control) with ELF5. Also, the binding signal is 1.24 fold enrichment (6-mer frequency, TF over GST control) with ETV3 and 1.28 fold enrichment (6-mer frequency, TF over GST control) in the test with ETV6.

Take TCTGCC: the binding signal is 1.35 fold enrichment (6-mer frequency, TF over GST control) with ERF; 1.31 fold enrichment (6-mer frequency, TF over GST control) in the test with ETV3L; 1.45 fold enrichment (6-mer frequency, TF over GST control) with ETS2; 1.26 fold enrichment (6-mer frequency, TF over GST control) with SPDEF; 1.49 fold enrichment (6-mer frequency, TF over GST control) in the test with ETV7; 1.31 fold enrichment (6-mer frequency, TF over GST control) in the test with ELF5. In addition, the binding signal with ETV3 was 1.35 fold enrichment (6-mer frequency, TF over GST control); in the test with ETV6, 1.32 fold enrichment (6-mer frequency, TF over GST control).

Take ACTATA: the binding signal in the test with ERF was 1.29 fold enrichment (6-mer frequency, TF over GST control); with ETV3L, 1.24 fold enrichment (6-mer frequency, TF over GST control); with ETS2 it was 1.36 fold enrichment (6-mer frequency, TF over GST control); with SPDEF, 1.42 fold enrichment (6-mer frequency, TF over GST control); in the test with ETV7 it was 1.28 fold enrichment (6-mer frequency, TF over GST control); with ELF5, 1.35 fold enrichment (6-mer frequency, TF over GST control). The binding signal was 1.33 fold enrichment (6-mer frequency, TF over GST control) in the test with ETV3 and 1.31 fold enrichment (6-mer frequency, TF over GST control) in the test with ETV6.

For the sequence AAAACG, the binding signal was 1.24 fold enrichment (6-mer frequency, TF over GST control) with ERF; 1.19 fold enrichment (6-mer frequency, TF over GST control) with ETV3L; 1.21 fold enrichment (6-mer frequency, TF over GST control) with ETS2; 1.2 fold enrichment (6-mer frequency, TF over GST control) with SPDEF; 1.14 fold enrichment (6-mer frequency, TF over GST control) with ETV7; 1.18 fold enrichment (6-mer frequency, TF over GST control) with ELF5. The binding signal is 1.15 fold enrichment (6-mer frequency, TF over GST control) in the test with ETV3 and 1.25 fold enrichment (6-mer frequency, TF over GST control) with ETV6.

Values taken from paper PMC7862700, “An all-to-all approach to the identification of sequence-specific readers for epigenetic DNA modifications on cytosine”.
